A selection: hits, their analogues and other compounds. The true share with any hit is near 6%.
PLK1 PBD block: PLK1 (human) polo-box domain binding inhibition; P53350; Plk1 PBD binding of FITC phosphopeptide, fluorescence polarization; Potency, µM, without a hit: max response, negative = inhibition, usual class: inhibitors; 2.8% of 360,000 active; AID 720504; further: series mostly up to about 57 µM; nearly all actives have a fitted effect of over 65% in size
Tau ThT inhib: blocks human tau fibril formation measured by thioflavin T | P10636 | recombinant tau K18 P301L, heparin-induced fibrillization, ThT fluorescence | Potency, µM (series often up to 57.4 µM), without a hit: top-dose activity, negative = inhibition, usual class: inhibitors | 2.1% of 270,000 active | AID 1460; further: nearly all actives have a fitted effect of over 55% in size
Target sequence (P10636 561-689 P618L limits assumed): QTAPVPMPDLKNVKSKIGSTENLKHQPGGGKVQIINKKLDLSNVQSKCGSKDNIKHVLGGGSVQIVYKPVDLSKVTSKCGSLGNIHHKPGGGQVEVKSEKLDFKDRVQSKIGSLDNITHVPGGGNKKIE
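Using a mix of unlabeled (15 uM) and Alexa 594-labeled (0.24 uM) tau K18 P301L, heparin-triggered fibrillization over 6 hr at 37 C was scored by ThT fluorescence.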
Tau fluor counter: counter-screen for tau fibril formation inhibitors; tau K18 P301L (four-repeat tau fragment) Alexa594 fluorescence, heparin fibrillization; 0.93% of 280,000 active; Potency, µM (highest dose often 57.7 µM), inactives show at the top dose activity change, negative = decrease; further: nearly all actives have a fitted effect of over 55% in size
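Human K18 P301L tau (15 uM unlabeled plus 0.24 uM Alexa 594-labeled, final) in 100 mM sodium acetate pH 7 was mixed with compound and 20 uM heparin and incubated 6 hr at 37 C.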
VDR inhibitor: vitamin D3 receptor (human) inhibition; 0.93% of 400,000 active; Potency, µM, inactives show max response, negative = inhibition, actives largely listed as inhibitors; VDR-SRC2-3 peptide fluorescence polarization, 2 h; AID 504847
Target sequence (P11473 whole entry, looked up): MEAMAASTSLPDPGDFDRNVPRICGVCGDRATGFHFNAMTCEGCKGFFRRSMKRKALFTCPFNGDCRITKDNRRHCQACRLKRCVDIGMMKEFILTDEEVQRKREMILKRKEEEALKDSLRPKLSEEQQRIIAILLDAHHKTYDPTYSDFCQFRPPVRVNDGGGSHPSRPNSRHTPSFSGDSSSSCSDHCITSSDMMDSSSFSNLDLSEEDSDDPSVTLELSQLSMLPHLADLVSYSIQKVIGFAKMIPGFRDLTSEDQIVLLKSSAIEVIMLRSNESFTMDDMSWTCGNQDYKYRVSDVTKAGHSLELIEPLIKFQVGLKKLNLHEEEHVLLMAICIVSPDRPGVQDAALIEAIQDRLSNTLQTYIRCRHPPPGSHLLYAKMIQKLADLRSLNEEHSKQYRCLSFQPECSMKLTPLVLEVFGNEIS
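Inhibition of the VDR/SRC2-3 peptide interaction is quantified by fluorescence polarization. Compounds (23 nl, pintool) incubate with the reagents for 2 hours at ambient room temperature.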
Sfp PPTase inh: inhibitors of Bacillus subtilis Sfp phosphopantetheinyl transferase; Q9F4F7; Biochemical Sfp PPTase activity, qHTS; Potency, µM, for inactives: largest response in the series, negative = inhibition, hits mostly inhibitors; 3.5% of 310,000 active;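 further: the enzyme is Sfp with the accession as filed and its product quenches rhodamine fluorescence; 0% = enzyme reaction without inhibitor and -100% = no enzyme wells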
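Buffer: 50 mM Hepes-Na pH 7.6, 10 mM MgCl2, 0.01% Nonidet P-40, 0.01% BSA. Enzyme 15 nM, pre-exposed to compound 15 min; substrates then added and fluorescence change tracked over 30 min.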
Tau FP inhib: blocks human tau fibril formation measured by polarization. Potency, µM (titrated, usually from 57.7 µM), for inactives: at the highest dose activity, negative = inhibition, most hits filed as inhibitors. K18 P301L tau heparin fibrillization, Alexa594 FP, 6 h. 0.39% of 280,000 active. AID 1468. P10636; further: nearly all actives have a fitted effect of over 55% in size
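Recombinant K18 P301L […], labeled with Alexa 594 at 0.24 uM over 15 uM unlabeled; heparin inducer 20 uM final; 37 C, 6 hr; FP endpoint.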
Starred values were filed as active, the others as inactive; ? = inconclusive; nt = no result given; [ ] = dose if it differs, or a comment. The call rests on the fitted dose curve; in most records, active means well fitted curve in the direction sought with a large enough effect; inconclusive means small, poorly fitted or top-dose-only effect, or another doubt; inactive means no such curve, though single readings can be large; an effect the other way counts as inactive or inconclusive. Unless noted, on the % scale 0 is the no-effect control and ±100 the full control effect; potency means the concentration at half of the fitted maximal effect.

SMILES	PLK1 PBD block	Tau ThT inhib	Tau fluor counter	VDR inhibitor	Sfp PPTase inh	Tau FP inhib
CN(C)c1nc(N)nc(/C(C#N)=C/C2CC3C=CC2C3)n1 (stereo not drawn)	-2.5%	-7.7%	-7.3%	2.5%	56.2µM*	-15.0%
C[C@H]1CN([C@@H](C)CO)C(=O)CCCn2nncc2CO[C@@H]1CN(C)C(=O)c1ccc2ccn(C)c2c1	6.0%	nt	nt	nt	nt	nt
CCCc1nc2ccc(C)cn2c1Cc1ccc(C)cc1	-11.6%	nt	nt	nt	nt	nt
COc1cc(/C=C2/SC(=NCc3ccccc3)N(Cc3ccccc3)C2=O)ccc1O	10.6%	?	10µM*[quencher]	14.9%	6.3%	-3.2%
Cc1ccc(NS(=O)(=O)c2ccc3[nH]c4c(c3c2)CCCCCC4)cc1Cl	nt	-5.7%	7.08µM*[quencher]	9.1%	nt	-8.7%
NS(=O)(=O)c1ccc(NCCCn2ccnc2)c([N+](=O)[O-])c1	-3.0%	nt	nt	2.9%	-1.6%	nt
Cc1ccc(-n2c(N)c(C(=O)N3CCCCC3)sc2=S)cc1	23.8µM*	?	-20.0%	?	44.7µM*	9.4%
O=c1oc2ccccc2cc1-c1nc(-c2cccs2)cs1	11.2µM*	8.8%	?	2.9%	14.2%	?
C=CCn1c(O)c(N=Nc2ccccc2C)c2ccccc21	-29.3%	?	-14.6%	-19.5%	25.1µM*	-17.3%
COc1ccc(-c2sc(N)nc2-c2ccccc2)cc1	nt	nt	nt	-6.7%	nt	nt
CCCn1c(-c2ccc(F)cc2)nc2c(N3CCCN(Cc4ccccc4)CC3)nc(C)nc21	nt	?	-20.8%	nt	22.4µM*	-4.7%
Cc1ccc(NC(=O)CSc2nc(C3CCCC3)nc3c2c(=O)n(C)c(=O)n3C)c(C)c1	nt	-0.6%	8.7%	-10.2%	nt	-4.0%
O=C(C[n+]1ccc(-c2cc(C(=O)Nc3cccc(C(F)(F)F)c3)c3ccccc3n2)cc1)c1cccc([N+](=O)[O-])c1	?	?	?	-0.1%	50.1µM*	8.5%
COC(=O)N/N=C/c1cn(CCOc2ccc(OC)cc2)c2ccccc12	2.2%	nt	nt	1.8%	-0.6%	nt
Cc1ccccc1C(=O)NCC(c1cccnc1)N1CCc2ccccc21 (stereo not drawn)	nt	-5.3%	-15.9%	5.9%	nt	-11.8%
COCCCn1c(C(=O)N2CCOCC2)cc2c(=O)n3ccccc3nc21	-5.9%	nt	nt	16.6%	19.0%	nt
O=C(Nc1ccc(Br)cc1)C(Cc1ccccc1)NS(=O)(=O)c1cccc2nsnc12 (stereo not drawn)	nt	10.2%	-13.1%	11.3%	nt	-15.0%
Nc1ccc2nc(-c3cc(Cl)c(N)c(Cl)c3)[nH]c2c1	23.8µM*	14.1µM*	?	?	?	13.5%
O=C1N/C(=N/Nc2ccccc2)S/C1=C\c1ccccc1	21.2µM*	?	1.1%	44.7µM*	25.1µM*	0.2%
N#CCCn1cc(C(N)=O)c(-c2ccc3ccccc3c2)n1	26.7µM*	nt	nt	-22.8%	15.1%	nt
Cc1ccc(-c2cc(C(=O)Nc3c(C(=O)c4ccc(C)c(F)c4)oc4ccccc34)no2)cc1	nt	2.7%	-6.0%	15.0%	nt	-10.9%
CCCCOCCCNC(=O)C[C@@H]1C[C@@]2(C(=O)OC)CC(C)(C)CC=C2N(Cc2ccc3c(c2)OCO3)C1=O	8.5%	nt	nt	nt	nt	nt
CCCc1cc(=O)[nH]c(SCC(=O)N(C)Cc2ccccc2)n1	-14.5%	-1.4%	-2.0%	-15.6%	2.3%	-7.7%
Cc1ccc(S(=O)(=O)Nc2cccc(-c3ccc(N4CCCCCC4)nn3)c2)c(C)c1	26.7µM*	nt	nt	?	5.0%	nt
C/C(=N\NC(=O)c1ccc2nc[nH]c2c1)c1ccc([N+](=O)[O-])cc1	nt	nt	-19.6%	nt	11.5%	-10.4%
SMILES	PLK1 PBD block	Tau ThT inhib	Tau fluor counter	VDR inhibitor	Sfp PPTase inh	Tau FP inhib
COc1ccc(-c2c(C3C4C=CCCC4(C)C(=O)N3Cc3ccccc3)ccc3ccccc23)cc1OC (stereo not drawn)	nt	nt	nt	-25.3%	-3.2%	nt
C=CCNC(=O)c1ccc(-c2ccc([N+](=O)[O-])cc2)o1	?	?	-0.9%	-9.2%	25.1µM*	-2.2%
COc1ccc(-c2nc3ccc(NS(=O)(=O)c4ccc(C)cc4)cc3o2)cc1	nt	6.3%	15.8µM*[quencher]	-5.3%	nt	-13.5%
N#Cc1ccc(N2CCOCC2)c([N+](=O)[O-])c1	15µM*	-5.3%	2.7%	?	-1.8%	4.0%
COc1ccc(C2(c3ccc(OC)cc3)NC(=O)N(CC(=O)Nc3ccccc3C)C2=O)cc1	-6.7%	nt	nt	8.2%	79.4µM*	nt
C[C@]12CC[C@H](O)CC1=CCC1C2CC[C@@]2(C)C1CC[C@@H]2NC(=O)[C@@H](N)Cc1cnc[nH]1 (stereo partly drawn)	-1.6%	nt	nt	6.1%	nt	nt
C/C=C\C=C/C(=O)Nc1cccc(C2=NOC3(C2)C[C@@H](C(N)=O)N(C(=O)[C@H]2CCC(=O)N2)C3)c1 (stereo partly drawn)	-21.6%	0.8%	-1.9%	-19.7%	35.5µM*	-4.4%
COc1ccccc1[C@H]1C(c2ccccc2)=NN(c2ccccc2)[C@@H]1CO	-5.3%	?	31.6µM*[quencher]	-10.4%	31.6%	15.5%[81.3 µM]
N#Cc1ccsc1NC(=O)CN1CCN(c2ccccc2)CC1	-2.1%	-8.3%	-14.3%	-12.7%	13.1%	-4.1%
O=S(=O)(NC1=NCCCCC1)c1ccc2sc(NS(=O)(=O)c3ccc4ccccc4c3)nc2c1	10.6µM*	nt	-15.5%	?	-22.7%	?
Cc1cccc(NS(=O)(=O)c2ccc3[nH]c4c(c3c2)CCCCCC4)c1	nt	-0.4%	11.2µM*[quencher]	6.1%	nt	6.6%
CCn1c2ccccc2c2cc(CN3CCN(Cc4cc(OC)ccc4O)CC3)ccc21	-7.4%	-13.2%	?	?	50.1µM*	15.2%
O=C(COc1ccc(Cl)cc1)OCc1csc(Nc2ccccc2)n1	-7.7%	?	14.1µM*[quencher]	-17.4%	-13.4%	11.5%
CCCn1c(-c2ccc(OC)cc2)nc2c(=O)n(C)c(=O)[nH]c21	-0.7%	-12.5%	-7.8%	4.4%	12.8%	1.6%
C=C1CC2C(=O)N(Cc3ccccc3)C(C(=O)O)C1N2C(=O)OC(C)(C)C (stereo not drawn)	nt	nt	nt	-8.3%	0.1%	nt
O=C(CCS(=O)(=O)c1nc(-c2cccs2)cc(C(F)(F)F)n1)Nc1ccc(OC(F)(F)F)cc1	nt	-16.7%	-13.7%	14.1µM*	nt	-1.0%
Cc1c(C(=O)NC2CCN(Cc3ccccc3)C2)oc2c(Cl)cccc12 (stereo not drawn)	1.4%	nt	nt	-4.4%	-0.9%	nt
CCOC(=O)c1ccc(NC(=O)C(CC)Sc2nc3ncccc3[nH]2)cc1 (stereo not drawn)	nt	-2.8%	-26.1%	6.9%	nt	-9.2%
O=C(/C=C/c1ccccc1Cl)Nc1cccc(S(=O)(=O)NC2=NCCCCC2)c1	-8.2%	0.7%	14.1µM*[quencher]	-9.4%	5.4%	?
CCCC(c1nnnn1CCOC)N(Cc1cc2cc(C)c(C)cc2[nH]c1=O)CC1CCCO1 (stereo not drawn)	-1.8%	-7.2%	-1.3%	-3.0%	10µM*	0.5%
COc1ccc(C(c2c(O)cc(C)n(Cc3ccco3)c2=O)N2CCN(c3ccccc3)CC2)cc1 (stereo not drawn)	nt	?	0.5%	0.8%	nt	-12.9%

Compound activity deposited in PubChem by National Center for Advancing Translational Sciences (NCATS).
